Compound activity as filed in PubChem.
The full list was thinned out, with hits kept by preference.
HTT aggregate: reduces HttQ103-GFP aggregates in PC12 cells | PC12 HttQ103-GFP aggregates, Acumen cytometry, 40 h | Potency, µM (doses to about 46.1 µM), for the others: at the top dose activity change, negative = inhibition, usual class: inhibitors | actives 1.1% (n = 220,000) | AID 1688; further: on the % scale 0 is the no-effect control and ±100 the full control effect; nearly all actives have a fitted effect of over 60% in size
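PC12/HTTQ103-GFP, ecdysone-inducible; teb 100 nM; cpd qHTS titration; GFP aggregates read on laser cytometer, Ex 488/Em 500-530 nm.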
Epigenetic derep: regulators of epigenetic silencing causing reporter derepression in mouse cells; murine LDR cells, GFP reporter derepression, 30 h; Potency, µM (series often up to 53.9 µM), inactives show at the top dose GFP activation, most hits filed as activators; actives 0.2% (n = 280,000); further: % of control where 0% means no effect; nearly all actives have a fitted effect of over 60% in size
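Readout is the number of GFP-expressing murine LDR cells, counted by cytometry following washing. Cells were treated with compound for 30 h at 37 C; the stably integrated CMV-GFP locus is normally silent.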
PINK1 expr mod: changes PINK1 expression | PINK1 immunofluorescence, high-content cytometry, 24 h | Potency, µM (titrated, usually from 76.6 µM), for inactives: top-dose activation (PINK1 increase), most hits filed as activators | actives 0.2% (n = 410,000) | AID 624263; active means well fitted activation curve with a large enough effect; inconclusive means small, poorly fitted or top-dose-only effect; cell line not stated here; further: % of control where 0% means no effect; nearly all actives have a fitted effect of over 65% in size
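PINK1 protein level read as immunofluorescence by microplate cytometer in a fixed, stained stable cell line after 24 h exposure to five compound concentrations, with CCCP as control.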
HTT cytoprotect: protects HTT-Q103 PC12 cells, measured by ATP; PC12 HTT-Q103 induced, cytoprotection, ATP luminescence, 40 h; Potency, µM (doses to about 56.4 µM), for inactives: cytoprotection (ATP increase), usual class: activators; actives 0.14% (n = 230,000); AID 1471; further: % of control where 0% means no effect; nearly all actives have a fitted effect of over 45% in size
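PC12 cells with ecdysone-inducible HTT exon 1 Q103-GFP, induced with 100 nM tebufenozide and co-treated with library compounds in a dose series (1536-well, 1500 cells/well). Cytoprotection read as ATP content by ATPlite luminescence.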
The depositor's hits bear a star; u = inconclusive; x = no result shown; [ ] = remark or other dose. Unless noted, the call rests on the fitted dose curve; in most records, active means well fitted curve in the direction sought with a large enough effect; inconclusive means small, poorly fitted or top-dose-only effect, or another doubt; inactive means no such curve, though single readings can be large; an effect the other way counts as inactive or inconclusive. Potency means the concentration at half of the fitted maximal effect.

SMILES | HTT aggregate | Epigenetic derep | PINK1 expr mod | HTT cytoprotect
Cc1sc2ncnc(NCC3COc4ccccc4O3)c2c1C (centres undefined) | u | 0% | 6% | 30%[10 µM]
CCOC(=O)CC1C(=O)NCCN1C(=O)c1cc2c(=O)n3cccc(C)c3nc2s1 (centres undefined) | 2% | -2% | 0% | -17%
O=C(c1ccco1)N1CCn2cccc2C1c1ccccc1 (centres undefined) | -5% | -1% | 5% | 0.89µM*
O=C(Oc1c(CN2CCOCC2)cc(Cl)c2cccnc12)c1ccc(F)cc1 | 1µM* | u | -3% | -98%[10 µM]
CN1/C(=C\C(=O)C[n+]2ccc3ccccc3c2)C(C)(C)c2ccccc21 | u | 0% | 45µM* | -51%
CCN(CC)c1ccc(CNC(=O)C/C(C)=N/NC(=O)COc2ccc(C)cc2Br)cc1 | x | x | 2% | x
CCNc1nc(NC(C)C)nc(N(C#N)CCOc2ccccc2)n1 | 22µM* | -1% | 1% | -8%
Cc1ccc(NC(=S)N(C)Cc2cn(C)c3ccccc23)cc1 | 35µM* | -1% | 3% | 8%[10 µM]
Cc1ccc(-c2nnc(N3CCN(C(=O)Cn4c(=O)n(C)c5ccccc54)CC3)c3ccccc23)cc1 | u | -1% | 4%[38.3 µM] | -6%
Oc1ccccc1Nc1nc2ccccc2n2nnnc12 | x | 13µM* | 17% | x
CC(C)Nc1nnc(SCC(=O)c2c(N)n(Cc3ccccc3)c(=O)n(C)c2=O)s1 | 0.11µM* | -1% | 0% | -17%
COc1ccccc1OCC(=O)/C=C1/N(C)c2ccccc2C1(C)C | u | -3% | 0% | -158%
NC(=O)CS(=O)(=O)c1nc2ccccc2n1Cc1ccccc1F | 16% | -1% | 2% | 25µM*
COc1cc(/C=C(\C#N)c2nc3ccccc3o2)ccc1O | 4%[9.22 µM] | 2.2µM* | 7% | 0%[10 µM]
FC(F)(F)c1nc2cc3nc4ccccc4[nH]c3cc2n1 | 26%[9.22 µM] | -1% | 3% | 14%[10 µM]
Cc1ccc(-c2nc(NC(=O)c3nn(C)cc3[N+](=O)[O-])sc2C)cc1C | 7.9µM* | 1% | -1% | -89%
CN=C1SC(CC(=O)Nc2ccc(C(C)=O)cc2)C(=O)N1C (centres undefined) | x | x | -1% | x
CCOP(=O)(OCC)c1nc(-c2ccccc2)oc1NCc1ccccc1 | -28% | 0% | 2% | -8%[10 µM]
Cc1ccc(C(NC(=O)C(C)C)c2cc([N+](=O)[O-])c3cccnc3c2O)cc1 (centres undefined) | 20µM* | 0% | 0% | -33%[10 µM]
O=[N+]([O-])c1ccc(N/N=C/c2sc(N3CCOCC3)nc2-c2ccccc2)c(S(=O)(=O)Nc2ccc(Cl)cc2)c1 | 3.5µM* | u | u | -64%
COc1cc2[nH]c(=S)n(C3CCCC3)c(=O)c2cc1OC | -7% | -1% | -1%[38.3 µM] | 3%
COc1cc(/C=C2/CC/C(=C/c3ccc(O)c(OC)c3)C2=O)ccc1O | -2%[9.22 µM] | 25µM* | 3% | 1%[10 µM]
C[C@@H]1CN([C@H](C)CO)C(=O)c2cc(Br)cnc2O[C@H]1CN(C)C(=O)c1ccccc1 | x | x | 1% | x
COc1ccc(-c2ccc3c(N)c(C(=O)Nc4ccc(C(F)(F)F)cc4)sc3n2)cc1OC | x | 0% | 13% | x
CN(CC(=O)Nc1ccc(Cl)c(Cl)c1)C1CCCCC1 | x | x | 40µM* | x
SMILES | HTT aggregate | Epigenetic derep | PINK1 expr mod | HTT cytoprotect
COc1ccc(-n2c(SCC(=O)N(C)c3ccccc3)nc3c([nH]c4ccccc43)c2=O)cc1OC | x | x | 2% | x
Cc1ccccc1-c1ccc2ncnc(-n3ccnc3)c2c1 | x | x | -1% | 1µM*
C/C(=N\NC(=O)Cn1c(-c2ccccn2)nc2ccccc21)c1ccccc1 | 6% | -1% | 4% | 5%[0.074 µM]
COc1ccc(-c2cc(-c3ccc(C)cc3)n[nH]2)c(O)c1 | x | x | 7% | x
CC(=O)c1ccc(S(=O)(=O)N2CCN(C(=O)c3ccc(COc4ccccc4)o3)CC2)cc1 | x | x | -1% | x
Cc1cccn2c(=O)c3cc(C(=O)NCc4ccco4)c(=N)n(CCOCCO)c3nc12 | 2.8µM* | 2% | 1% | -86%
CSCCOC(=O)C1=C(C)NC(=O)NC1c1ccc2c(c1)OCO2 (centres undefined) | x | x | 0% | x
COc1cc(NC(=O)c2ccccc2)c(OC)cc1NC(=O)CSc1[nH]c(=O)cc(C)c1C#N | x | x | 11% | x
Cc1ccc(NS(=O)(=O)c2ccc(C(=O)N3CCN(c4ccccn4)CC3)cc2)cc1 | 11µM* | 0% | 2% | -14%
Cn1c(SCCN2CCOCC2)nc2sc3c(c2c1=O)CCCC3 | x | x | 0% | x
CSc1n[nH]c(NC(C)=O)n1 | 17% | 0% | 1% | 6%
Cc1cc(C)c(C(=O)Nc2ccc(Br)c(C(F)(F)F)c2)c(C)c1 | 20µM* | 1% | 13µM* | x
COc1ccc(NC(=O)Nc2nc(C)cc(C)n2)c(OC)c1 | 28µM* | -2% | 0% | x
CC(=O)C1=C(c2ccc(Br)cc2)C(=O)c2ccccc2C1=O | 5µM* | 0% | 0% | -82%[10 µM]
COCCn1c(CN2CCN(c3cccc(Cl)c3)CC2)nc2c1c(=O)n(C)c(=O)n2C | 20µM* | 1% | 0% | -35%
S=C(NCCN1CCOCC1)Nc1ccc(-c2nc3ccccc3[nH]2)cc1 | u | -3% | 6% | -62%
CC1=NN(c2ccccc2)C(c2ccco2)C1 (centres undefined) | x | x | 1% | x
COc1ccc(C(=O)COC(=O)CNS(=O)(=O)c2ccc(C)cc2)cc1 | 25µM* | 2% | -2% | 2%[10 µM]
Cc1cc(C)nc(SC2=CS(=O)(=O)c3ccccc32)n1 | u | 1% | 8% | 3%[10 µM]
O=C1C(C2=C(O)c3ccccc3C2=O)=Nc2ccccc21 | -26% | 7.9µM* | -3% | -28%
CC(=O)NC(CCS(C)(=O)=O)C(=O)Nc1nc(C)cs1 (centres undefined) | 3% | 0% | x | -22%[0.074 µM]
COc1ccc(CN2CCNC(=O)C2CC(=O)N(C)CCc2cnn(C)c2)c(F)c1 (centres undefined) | x | x | -1% | x
O=S(=O)(c1ccccc1)n1ccc2ccccc21 | 11µM* | 4% | -1% | 6%
Cc1nn(CCCC(=O)Nc2cc(Oc3ccc(F)cc3)cc([N+](=O)[O-])c2)c(C)c1[N+](=O)[O-] | -7% | -1% | 0% | -8%[10 µM]
CC(=O)Nc1ccc(Oc2cnc3ccccc3n2)cc1 | 11µM* | 0% | -2% | 23%
O=C(C[n+]1cc(-c2ccccc2)n2c1CCCCC2)c1ccc(Br)cc1 | 7%[9.22 µM] | 11% | 0% | 10%[10 µM]
Cc1nn(-c2ccccc2)c(Cl)c1C(=O)NCC(=O)O | -6% | 2% | 2% | -5%[10 µM]
Cc1cc(O)c(NC(=O)c2cc([N+](=O)[O-])ccc2Cl)cc1C | 9%[9.22 µM] | -1% | -2% | -8%[10 µM]
CCN(CC)CCCC(C)Nc1cc(/C=C/c2ccccc2Cl)nc2cc(Cl)ccc12 (centres undefined) | -20% | x | 0% | -78%
